# Compounds with a hit are over-represented: about 2.3% of the library has one in this group of screens.
# aDG glyco act: alpha-DG glycosylation activation; Pro5-aDG cells, alpha-DG glycosylation AlphaScreen (IIH6); 0% Pro5, 100% B10-LARGE cell signal; hit rate 0.22% among 360,000; AID 624168; activation, % at 10 µM;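 active = activation of at least 8% versus controls, or a plate z-score of at least 8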;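 note: Pro5 are CHO cells carrying HIG-tagged alpha-DG that lacks glycosylation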
# beta cell repl: inducers of beta-cell replication in MIN6 cells; proliferation, % at 10 µM; MIN6 cells proliferation, ATPlite luminescence, 48 h; cells starved in 0.2% serum; 100% = growth in 10% serum; hit rate 0.29% among 330,000;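 active = compounds whose signal lies at least 3.5 SD above the mean of all wells on their plate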;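 note: 0% = DMSO-treated cells in low-serum medium and 100% = 10% serum control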
# Cardio protect: modulators protecting cardiomyocytes from myocardial damage | H9c2 cardiomyocytes, H2O2 injury protection, ATPLite, 2 h | protection from H2O2 cell death, % at 20 µM | hit rate 0.63% among 360,000 | AID 588492;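 active = compounds giving at least 50% protection of heart cells from peroxide-induced death in the single-dose screen, raw or plate-pattern-corrected value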;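 note: 0% = DMSO wells with peroxide and 100% = DMSO wells without peroxide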
# FAS-TE inh: inhibitors of human fatty acid synthase thioesterase domain; inhibition, % at 15 µM; recombinant FAS-TE, OMFH fluorogenic substrate, fluorescence endpoint; hit rate 0.67% among 360,000; AID 602261;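 active = compounds whose normalised, plate-corrected inhibition of enzyme fluorescence in the single-dose primary screen is 50% or more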;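 note: 0% = DMSO with enzyme and 100% = substrate without enzyme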
# Target sequence (P49327 whole entry, looked up, the tested form may be a part): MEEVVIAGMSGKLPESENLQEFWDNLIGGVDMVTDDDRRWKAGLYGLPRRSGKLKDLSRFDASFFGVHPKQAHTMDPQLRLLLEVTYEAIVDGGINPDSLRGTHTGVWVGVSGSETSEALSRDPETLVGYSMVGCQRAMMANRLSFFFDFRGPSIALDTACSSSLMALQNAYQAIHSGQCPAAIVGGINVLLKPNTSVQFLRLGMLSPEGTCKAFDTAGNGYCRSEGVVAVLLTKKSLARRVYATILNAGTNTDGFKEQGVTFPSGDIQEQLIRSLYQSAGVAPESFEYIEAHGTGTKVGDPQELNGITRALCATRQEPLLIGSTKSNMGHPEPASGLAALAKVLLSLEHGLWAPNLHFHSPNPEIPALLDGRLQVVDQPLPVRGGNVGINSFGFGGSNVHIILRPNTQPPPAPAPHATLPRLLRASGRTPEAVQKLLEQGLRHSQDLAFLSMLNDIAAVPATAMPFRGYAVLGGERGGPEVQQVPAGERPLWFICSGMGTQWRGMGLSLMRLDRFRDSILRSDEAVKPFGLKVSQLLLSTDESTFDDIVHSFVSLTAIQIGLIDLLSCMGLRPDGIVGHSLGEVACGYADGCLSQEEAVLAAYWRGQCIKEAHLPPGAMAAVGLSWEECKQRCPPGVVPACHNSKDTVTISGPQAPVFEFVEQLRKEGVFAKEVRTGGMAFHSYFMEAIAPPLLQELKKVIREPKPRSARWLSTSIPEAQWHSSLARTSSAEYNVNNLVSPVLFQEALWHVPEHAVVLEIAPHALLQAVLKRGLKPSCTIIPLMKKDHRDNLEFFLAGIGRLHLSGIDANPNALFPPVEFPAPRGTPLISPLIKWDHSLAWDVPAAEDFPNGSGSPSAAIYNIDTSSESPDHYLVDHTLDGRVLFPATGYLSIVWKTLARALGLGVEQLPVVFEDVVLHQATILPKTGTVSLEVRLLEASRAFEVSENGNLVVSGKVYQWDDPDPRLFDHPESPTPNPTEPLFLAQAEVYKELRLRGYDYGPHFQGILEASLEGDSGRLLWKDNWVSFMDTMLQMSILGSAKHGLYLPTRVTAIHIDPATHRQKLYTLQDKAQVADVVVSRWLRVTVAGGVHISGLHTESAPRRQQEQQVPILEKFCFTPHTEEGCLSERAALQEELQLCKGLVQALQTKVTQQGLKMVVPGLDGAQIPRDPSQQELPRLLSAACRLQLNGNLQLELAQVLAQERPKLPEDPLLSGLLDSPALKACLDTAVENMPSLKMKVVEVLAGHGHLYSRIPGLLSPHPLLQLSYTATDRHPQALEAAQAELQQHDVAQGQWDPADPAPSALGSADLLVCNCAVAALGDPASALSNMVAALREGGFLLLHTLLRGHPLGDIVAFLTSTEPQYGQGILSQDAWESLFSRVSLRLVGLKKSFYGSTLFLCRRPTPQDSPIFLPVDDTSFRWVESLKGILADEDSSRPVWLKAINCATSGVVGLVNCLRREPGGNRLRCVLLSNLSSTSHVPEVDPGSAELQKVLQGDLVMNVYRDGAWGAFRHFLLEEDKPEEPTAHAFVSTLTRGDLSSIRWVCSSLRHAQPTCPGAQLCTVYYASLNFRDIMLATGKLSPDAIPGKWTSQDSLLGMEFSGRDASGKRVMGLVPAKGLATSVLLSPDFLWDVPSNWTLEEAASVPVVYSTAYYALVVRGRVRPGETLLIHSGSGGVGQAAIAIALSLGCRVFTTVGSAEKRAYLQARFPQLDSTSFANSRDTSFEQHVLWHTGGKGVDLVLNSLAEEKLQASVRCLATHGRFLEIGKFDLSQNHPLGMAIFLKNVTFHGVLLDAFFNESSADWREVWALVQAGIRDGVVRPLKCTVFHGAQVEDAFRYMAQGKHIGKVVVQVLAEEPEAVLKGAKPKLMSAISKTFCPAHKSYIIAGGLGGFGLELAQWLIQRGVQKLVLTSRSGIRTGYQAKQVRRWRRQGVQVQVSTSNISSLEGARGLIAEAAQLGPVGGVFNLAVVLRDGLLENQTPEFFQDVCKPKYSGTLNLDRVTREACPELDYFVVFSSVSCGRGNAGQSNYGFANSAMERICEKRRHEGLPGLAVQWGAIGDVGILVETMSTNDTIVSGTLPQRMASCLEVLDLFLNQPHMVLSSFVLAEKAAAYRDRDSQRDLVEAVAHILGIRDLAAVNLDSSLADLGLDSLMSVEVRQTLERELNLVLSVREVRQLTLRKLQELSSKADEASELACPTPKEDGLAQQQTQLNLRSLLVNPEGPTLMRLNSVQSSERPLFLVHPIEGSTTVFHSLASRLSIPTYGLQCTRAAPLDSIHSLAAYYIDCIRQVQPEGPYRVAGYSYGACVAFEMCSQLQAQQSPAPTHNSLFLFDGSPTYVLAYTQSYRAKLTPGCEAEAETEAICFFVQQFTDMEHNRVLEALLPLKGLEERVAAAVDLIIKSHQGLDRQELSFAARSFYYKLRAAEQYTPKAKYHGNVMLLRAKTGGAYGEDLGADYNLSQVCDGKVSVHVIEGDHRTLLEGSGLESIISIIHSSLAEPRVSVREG
# H9c2 TAG inh: inhibitors of triacylglycerol accumulation | H9c2 cells, Nile Red lipid (TAG) fluorescence; cells loaded with 200 µM oleic acid | inhibition, % at 12.5 µM | hit rate 0.66% among 230,000;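 active = pattern-corrected inhibition of lipid staining of at least 50% with the nuclear-stain viability signal not falling by more than 50%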;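 note: 0% = DMSO wells and 100% = triacsin C control wells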
# Calpain2 inh: calpain II (pig) inhibition; purified calpain II, fluorogenic peptide substrate, 30 min; inhibition, % at 16 µM; hit rate 0.37% among 220,000; AID 1236;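 active = inhibition above about 50%, limit read from the data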
# * hit, by the source's call; i = inactive; · = no result given.
SMILES,aDG glyco act,beta cell repl,Cardio protect,FAS-TE inh,H9c2 TAG inh,Calpain2 inh
COC(=O)C(C(=O)OC)C1CCCCC1NS(=O)(=O)c1ccc(C)cc1 (centres undefined),-0.2,·,·,·,·,·
CCOCCOC(=O)c1[nH]c2c(c1C)C(=O)CC(c1ccccc1)C2 (centres undefined),2.2*,-4.2,0.6,1.6,·,·
Cc1cc(C)c(C)c(S(=O)(=O)N2CCN(C(=O)c3cc(=O)[nH]c4ccccc34)CC2)c1C,-0.2,-3.4,78.6*,2.8,·,-88.8
Cn1ncc(Cl)c1C(=O)NNC(=O)Nc1cccc2ccccc12,-0.2,-2.6,6.8,-1.1,-2.1,·
Cc1nn(Cc2ccc(Cl)cc2Cl)c(C)c1NC(=O)c1nn(C)cc1Cl,0.2,-3.1,-5.8,-4.8,·,59.7*
COc1ccc(Nc2nc(Nc3ccc(OC)cc3)nc(-n3[nH]c(=O)c(C)c3C)n2)cc1,-0.5,-4.5,92.3*,3.7,57.5*,-115.7
C=C(C)c1cccc(C(C)(C)NC(=O)N2CCCC(C(N)=O)C2)c1 (centres undefined),-0.1,-1.9,1.0,-4.8,-3.9,-23.4
COc1ccc(-c2oc3ncnc(NCCCN4CCOCC4)c3c2-c2ccc(OC)cc2)cc1,0.1,-4.9,-7.8,18.8,·,-271.6
N#C/C(=C1\CCCN1)c1nc2ccccc2c(=O)[nH]1,-0.1,-1.6,73.5*,-2.2,14.4,-10.8
COc1ccc(-c2cc(NC(C)=O)c3ncc(-c4ccc(OC)c(OC)c4)n3c2)cc1OC,0.2,·,66.8*,7.8,10.7,·
CCCCCCCCN1C(=O)[C@H](CC(=O)NCCCN2CCCC2=O)C[C@@]2(C(=O)OC)CCCCC=C12,0.0,·,·,-6.5,·,·
COC(=O)c1cc2c(n1S(=O)(=O)c1ccc(C)cc1)C(=O)C(=O)c1[nH]cc(C(=O)OCc3ccccc3)c1-2,-0.6,·,-20.3,28.7,125.4,·
Cc1oc2c(O)c(O)ccc2c(=O)c1-c1ccccc1,0.3,-5.8,68.9*,-9.1,-2.3,6.5
COc1cc(/C=C2\SC(=S)N(CCCCC(=O)O)C2=O)ccc1OS(=O)(=O)c1ccc(C)cc1,6.9*,-6.6,-4.0,-34.0,3.9,·
c1cncc(-c2nc(NCC3COc4ccccc4O3)c3ccccc3n2)c1 (centres undefined),-0.1,-3.5,51.7*,18.0,40.0,20.5
Cc1cc(C)n2nc(C(=O)N/N=C/c3c4ccccc4cc4ccccc34)nc2n1,-0.7,-0.7,64.2*,14.6,·,-248.6
CC1(C(=O)NS(=O)(=O)c2ccccc2Cl)CCN1C(=O)c1ccco1 (centres undefined),-0.1,·,1.0,-5.4,1.9,·
O=C(c1ccccc1)c1coc2c1C(=O)c1ccccc1C2=O,4.8,-6.3,-15.6,-1.1,1.9,22.7
CC(=O)O[C@H]1CC(=O)OC(C)(C)C2CC(=O)[C@]3(C)C(CC[C@@](C)([C@@H](O[C@@H]4O[C@H](CO)[C@@H](O)[C@H](O)[C@H]4O)c4ccoc4)[C@@]34O[C@@H]4C(=O)O)[C@]21C (some centres undefined),-0.1,3.1,2.2,-3.9,·,·
COc1ccccc1CNC(=O)Nc1nc(C(N)Cc2ccc(Cl)cc2)cs1 (centres undefined),-0.5,·,-7.8,12.0,106.5,·
COc1cccc(Cn2c(NCc3cccnc3)nc3c2c(=O)n(C)c(=O)n3C)c1,-0.3,-0.6,48.4,-4.6,14.6,-13.5
CC(NC(=O)COC(=O)CCc1nc2ccccc2c(=O)[nH]1)c1ccccc1 (centres undefined),-0.1,0.6,35.0,-3.9,3.1,-16.2
O=C(Cn1c(=O)n(-c2ccccc2)c(=O)n1CC(=O)N1CCCCC1)N1CCCCC1,-0.1,-2.6,-0.8,-11.7,6.0,50.2*
O=C(NC1CCCC1)C1c2ccccc2OCC(=O)N1Cc1ccco1 (centres undefined),0.0,·,·,-8.7,·,·
Cc1ccc(-c2nn(-c3ccccc3)c3[nH]c(=O)c(CNCc4ccccc4)cc23)cc1,-0.2,-3.7,51.6*,-5.9,·,-130.1
SMILES,aDG glyco act,beta cell repl,Cardio protect,FAS-TE inh,H9c2 TAG inh,Calpain2 inh
NC(=O)COc1ccc2oc(=O)cc(-c3cc4ccccc4o3)c2c1,-0.2,-1.9,70.6*,17.3,·,·
CNC(=O)/C(C#N)=C/c1c(N(Cc2ccccc2)Cc2ccccc2)nc2c(C)cccn2c1=O,0.1,·,20.4,32.1,·,19.6
COc1ccc(Nc2nc(NCc3ccco3)nc(N/N=C/c3ccc(O)cc3)n2)cc1,-0.6,0.1,51.3*,9.2,·,-8.0
COc1cc(C(=O)Nc2nc(-c3cccs3)cs2)cc(OC)c1OC,-0.6,-4.1,81.1*,29.0,·,20.9
CC(=O)Nc1cc(-c2ccc(CO)cc2)cn2c(-c3cccc(C(F)(F)F)c3)cnc12,0.1,·,6.0,16.9,0.4,·
Cc1ccc(C(=O)CSc2nc(N)cc(=O)[nH]2)cc1,0.1,-3.6,1.6,-9.3,16.3,5.9
Cc1ccc(N2CC(C(=O)OCC(=O)Nc3ccc(F)cc3F)CC2=O)cc1 (centres undefined),-0.2,5.1,-0.4,0.9,2.6,·
CCOC(=O)c1c(NC(=O)C2CCN(S(=O)(=O)c3cccs3)CC2)sc(C)c1C,-0.2,0.5,-13.2,15.8,11.5,2.7
CCC(CC)CN1CCC(CN2C(=O)C(=O)NC[C@@H]2CC(C)C)CC1,-0.1,·,-1.7,-7.4,·,·
Cc1cc(-c2ccccc2)nc(Oc2ccc(C(C)(C)C)cc2)c1S(C)(=O)=O,1.1,-4.3,-18.7,24.2,21.9,48.4
O=C(CSc1nc2[nH]ncc2c(=O)n1-c1ccccc1)c1ccc2c(c1)OCCO2,-0.6,-0.8,45.7*,-63.9,16.9,-143.9
COc1ccc(Nc2nnc(SCC(=O)N(CC(C)C)C3CCS(=O)(=O)C3)s2)cc1 (centres undefined),1.3,·,-11.1,-4.5,25.2,·
O=C(Cn1cc(C(=O)c2ccco2)c2ccccc21)Nc1ccccc1,0.2,-3.2,5.4,12.0,·,61.3*
N#C/C(=C\c1cn(-c2ccccc2)nc1-c1cccnc1)c1nnc2n1CCCCC2,0.2,-1.3,51.0*,-5.8,·,6.7
Nc1c(C(=O)OCC2CCCO2)c2nc3ccccc3nc2n1-c1ccc2c(c1)OCCO2 (centres undefined),·,0.6,·,·,·,-110.8
COc1cc(C(=O)Nc2ccc(NC(=O)c3cccc(Cl)c3)nc2)cc(OC)c1OC,0.1,-1.5,68.3*,12.4,·,·
CCc1ccc(S(=O)(=O)NCc2cn3c(C)csc3n2)s1,-0.2,-1.9,-9.3,-0.1,0.3,100.3*
O=C(CCNC(=O)c1ccccc1Cl)NN=Cc1ccccc1[N+](=O)[O-],-0.1,2.6,3.6,-0.1,-43.9,·
O=[N+]([O-])c1cccc(/C=N/Nc2nc(N3CCOCC3)nc(N3CCOCC3)n2)c1,0.2,-2.0,19.7,12.1,·,-3.4
COc1cc(C(=O)Oc2ccccc2/C=N/NC(=O)c2ccc(C)c(Cl)c2)cc(OC)c1OC,0.3,-1.5,10.4,-5.1,·,-89.3
O=C(Oc1cccc2c(=O)[nH]ccc12)c1ccccc1,0.2,-0.4,80.5*,-5.0,2.3,-44.2
Cc1ccc(S(=O)(=O)c2ccc([N+](=O)[O-])o2)cc1,-0.4,·,-17.2,37.4,76.7*,·
COc1ccc(C2NN=C(c3ccc(C)cc3)S2)cc1 (centres undefined),0.1,·,-18.5,-0.6,·,·
CCC(NC(=O)Cc1c(C)c2cc3c(cc2oc1=O)OC(C)(C)CC3)C(=O)O (centres undefined),-0.1,3.0,-4.8,-8.4,·,·
Cc1ccc(N2C(=O)N3[C@H](c4ccc(F)cc4)[C@@H]4C(=O)N(C5CCCCC5)C(=O)[C@@H]4[C@]3(C)C2=O)cc1,0.2,-7.1,-10.5,17.9,-2.7,·
CCOC(=O)NN1C(=O)c2ccccc2NC1c1cccs1 (centres undefined),-0.2,-1.2,2.0,-5.0,·,·
COc1ccc([C@@H]2[C@@H]3C(=O)N(C(C)(C)C)C(=O)[C@@H]3[C@]3(Cc4ccccc4)C(=O)N(c4ccc(OC)cc4)C(=O)N23)cc1,-0.1,0.0,10.7,12.3,-5.2,·

# Screens from PubChem BioAssay.
